Screening results: PubChem, National Center for Advancing Translational Sciences (NCATS)
This is a sample that favours compounds with a hit; in the whole collection about 7.6% have one here.
TSHR ag: TSH receptor (human) agonism; HEK293-CNG-TSHR cells (CNG channel as cAMP sensor), membrane potential dye, cAMP; Potency, µM (titrated, usually from 57.1 µM), hits mostly activators; actives 0.48% (n = 73,000); AID 926; active means well fitted activation curve with a large enough effect in the main read-out, with a control signal flat, not every such curve was filed as active; inconclusive means small, poorly fitted or top-dose-only effect, or a change in a side signal; inactive means no such curve, though single readings can be large or run the other way; reference of the percent scale not stated here;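 further: the control signal comes from parental cells without the receptor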
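HEK 293 cells stably expressing TSHR and a cAMP-gated CNG channel; parental CNG-only cells as counterscreen. Cells preloaded 60 min with membrane potential dye plus 100 uM RO 20-1724, then compound 30 min; fluorescence read at 590 nm.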
CRE-bla Fsk: modulators of forskolin-stimulated CRE signaling in CHO cells; CHO CRE-bla reporter (cAMP response element driving beta-lactamase), forskolin EC10, beta-lactamase ratio; Potency, µM (titrated, usually from 38.2 µM), hits mostly activators; actives 2.5% (n = 71,000); AID 662; active means well fitted activation curve with a large enough effect in the signal ratio, with a control signal flat, not every such curve was filed as active; inconclusive means small, poorly fitted or top-dose-only effect, or effect the other way, or a change in a side signal; the % refers to the signal ratio
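AC50 values, positive or negative, reflect shifts in EC10 NKH 477-induced CRE-bla reporter activity in CHO cells. Incubation lasted 3 h at 37 °C before CCF4 substrate (2 h, room temperature) and ratiometric 460/530 nm reading.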
Tau filament bind: binds recombinant human tau filaments; P10636; recombinant tau filaments, thioflavin S fluorescence, 15 h; filaments grown with octadecylsulfate alongside compound; Potency, µM (highest dose often 57.1 µM); actives 2% (n = 71,000); AID 596;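 further: actives lower thioflavin S fluorescence by blocking filaments or displacing dye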
Target sequence (P10636 whole entry, looked up): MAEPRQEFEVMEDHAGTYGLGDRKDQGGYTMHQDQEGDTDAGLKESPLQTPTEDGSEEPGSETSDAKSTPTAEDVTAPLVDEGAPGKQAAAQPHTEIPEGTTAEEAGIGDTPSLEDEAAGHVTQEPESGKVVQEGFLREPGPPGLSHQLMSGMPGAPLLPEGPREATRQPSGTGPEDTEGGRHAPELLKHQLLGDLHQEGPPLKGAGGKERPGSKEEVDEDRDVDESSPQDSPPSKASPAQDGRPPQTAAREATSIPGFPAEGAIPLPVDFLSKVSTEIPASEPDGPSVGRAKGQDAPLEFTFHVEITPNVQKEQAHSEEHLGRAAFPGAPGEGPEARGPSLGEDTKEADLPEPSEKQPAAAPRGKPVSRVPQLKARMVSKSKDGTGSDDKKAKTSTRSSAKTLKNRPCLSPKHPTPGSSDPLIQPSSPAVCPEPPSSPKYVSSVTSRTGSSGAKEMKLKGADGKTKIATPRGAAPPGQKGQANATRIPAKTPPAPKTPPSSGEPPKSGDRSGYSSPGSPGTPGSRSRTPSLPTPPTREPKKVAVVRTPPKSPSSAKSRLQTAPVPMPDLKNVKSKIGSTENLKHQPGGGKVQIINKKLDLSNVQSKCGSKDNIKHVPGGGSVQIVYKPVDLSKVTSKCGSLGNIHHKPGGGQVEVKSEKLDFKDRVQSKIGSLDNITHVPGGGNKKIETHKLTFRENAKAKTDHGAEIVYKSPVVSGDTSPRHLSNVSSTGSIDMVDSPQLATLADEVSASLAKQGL
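ThS-based fibril read: tau 1 uM final, inducer ODS 30 uM final, 37 C for 15 h, ex 450/em 510 nm.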
HEK293 cAMP ctrl: counter-screen for TSHR agonists: cAMP increase in parental HEK293; actives 2.5% (n = 73,000); parental HEK293 CNG cAMP sensor, membrane potential fluorescence; AID 938; Potency, µM (series often up to 57.1 µM), usual class: activators; further: nearly all actives have a fitted effect of over 55% in size
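Counterscreen for endogenous-receptor signalling: CNG-channel HEK 293 cells report cAMP rise by membrane depolarization. After 60 min dye equilibration with 100 uM RO 20-1724, compounds incubated 30 min before bottom-read fluorescence at 590 nm.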
ERK AVP inh: inhibitors of vasopressin-stimulated ERK signaling pathway; Potency, µM (titrated, usually from 57.5 µM), actives largely listed as inhibitors; HEK293-V1b, vasopressin-stimulated pERK AlphaScreen; actives 0.99% (n = 72,000); AID 995; further: nearly all actives have a fitted effect of over 55% in size
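V1b-HEK293 cells; cpd 30 min 37C; 25 nM vasopressin 5 min; lyse 10 min; AlphaScreen beads 5 hr RT. Normalized to DMSO basal and 25 nM vasopressin; AC50 by Hill fit.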
CHO tox 24h: cytotoxicity in CRE-bla CHO cells at 24 h. shares compounds with CRE-bla Fsk. CRE-bla CHO viability, ATP luminescence, 24 h. activity, negative = viability loss, % at 46.1 µM. 120 tested, under 10 active
CHO via 40h: cytotoxicity in CRE-bla CHO cells at 40 h; shares compounds with CRE-bla Fsk; CRE-bla CHO viability, ATP luminescence, 40 h; Potency, µM, usual class: inhibitors; 120 tested, under 10 active; AID 906
CRE-luc potent: boosts CRE luciferase signal in HEK293 cells; shares compounds with CRE-bla Fsk; HEK293 CRE-luc2P, NKH477 EC10 potentiation, luminescence, 4 h; Potency, µM (highest dose often 38.3 µM), hits mostly activators; actives 80% (n = 120); AID 907
parental cAMP: TSHR-independent cAMP elevation, counter-screen; shares compounds with TSHR ag; parental HEK293 CNG biosensor, cAMP membrane potential fluorescence; activity change, negative = inhibition, % at 32.9 µM; 150 tested, under 10 active
Large screens that a line does not name were inactive (follow-up assays come after a bar, where shown). Unless noted, the call rests on the fitted dose curve; in most records, active means well fitted curve in the direction sought with a large enough effect; inconclusive means small, poorly fitted or top-dose-only effect, or another doubt; inactive means no such curve, though single readings can be large; an effect the other way counts as inactive or inconclusive.

CCOc1ccc(N(C(C)C(=O)Nc2ccc(OC)cc2)S(C)(=O)=O)cc1 (stereo not given)	none | parental cAMP inactive
O=C(O)c1ccc(Cl)c(S(=O)(=O)Nc2ccccc2F)c1	none (no result: CRE-bla Fsk, Tau filament bind, ERK AVP inh)
COc1ccccc1OCCCn1c(=O)oc2ccc(C)cc21	none
Cc1cc(=O)[nH]c(SCCOc2ccc3c(c2)CCC3)n1	none (no result: TSHR ag) | parental cAMP inactive
Cc1cc(Cl)c(S(=O)(=O)Nc2ccc3c(c2)OCO3)cc1OCC(N)=O	TSHR ag 13µM | parental cAMP inactive
CC1=CCC2C(=O)N(c3ccc(Br)cc3C)C(=O)C2C1 (stereo not given)	TSHR ag 25µM | parental cAMP inactive
O=C(O)COc1ccc2occ(C(=O)c3ccccc3)c2c1	none
CO[C@H]1COC(=O)C/C=C\[C@@H](C)COC(=O)[C@@H](CCSC)NC(=O)C/C=C\[C@@H]1C	none (no result: CRE-bla Fsk, Tau filament bind)
COc1cc(NC(=O)c2cc(-n3cnnc3)ccc2Cl)cc(OC)c1	CRE-bla Fsk inconclusive (no result: TSHR ag) | parental cAMP inactive
C=C(C)C(O)/C=C/CCCCCCC (stereo not given)	none (no result: CRE-bla Fsk, Tau filament bind)
Oc1ccccc1-c1cc(C(F)(F)C(F)F)nc(-c2ccccc2)n1	TSHR ag inconclusive, HEK293 cAMP ctrl inconclusive | parental cAMP inactive
COc1ccc(S(=O)(=O)N(C)CC(=O)N2CCCCCC2)cc1OC	CRE-bla Fsk inconclusive | parental cAMP inactive
COc1ccc2c(c1)CCC1[C@@H]2CCC2(C)[C@@H](NCCCCCCN3C(=O)C=CC3=O)CC[C@@H]12 (stereo not given in full)	Tau filament bind inconclusive
CC(C)CN1CCCC2(CCN(C(=O)c3cnccn3)CC2)C1	none
Nc1nc(-c2ccccc2)cc(C(F)(F)F)n1	CRE-bla Fsk inconclusive
CN(Cc1ccccc1)Cn1ccnc1	none
O=C(Nc1ccc(-c2cn3ccsc3n2)cc1)c1ccc(F)c(S(=O)(=O)N2CCOCC2)c1	CRE-bla Fsk 1.6µM, ERK AVP inh 13µM | CHO tox 24h inconclusive | CHO via 40h inactive | CRE-luc potent 2.8µM
COCc1cc(=O)n2c(-c3ccccc3OC)n[nH]c2n1	TSHR ag inconclusive, HEK293 cAMP ctrl inconclusive
C=CCNC(=O)C(C#N)c1nc2ccccc2nc1N1CCN(Cc2ccccc2)CC1 (stereo not given)	CRE-bla Fsk inconclusive
CCOC(=O)C1C(=O)Nc2nc(C)nn2C1c1ccccc1 (stereo not given)	TSHR ag 4µM | parental cAMP inactive
Cc1ccc(-c2cc(-c3ccc(F)cc3)nc(N)c2C#N)o1	none
CN1C(=O)N(C)C2(c3ccccc3)Nn3c(s/c(=C/c4ccco4)c3=O)=NC12c1ccccc1 (stereo not given)	TSHR ag 1.6µM | parental cAMP inactive
CC(=O)c1ccc(NC(=O)C2CCN(S(=O)(=O)c3cccc4cccnc34)CC2)cc1	none
Nc1nc(N)[n+]([O-])c(N)c1NCO	none
Nc1ccc(C(=O)c2ccc3c(c2)OCCO3)cc1N	none
CC(=O)Nc1ccc(S(=O)(=O)N(C)c2ccccc2)cc1	TSHR ag 0.79µM | parental cAMP inactive
O=C1N=C(O)CN1/N=C\c1ccc(-c2ccc([N+](=O)[O-])cc2)o1	CRE-bla Fsk inconclusive
Cc1ccc(S(=O)(=O)NC(=O)Nn2c(C)nnc2C)cc1	none | parental cAMP inactive
COc1cc(OC)cc(C(=O)N2c3ccc(F)cc3CCC2C)c1 (stereo not given)	TSHR ag 13µM | parental cAMP inactive
COCC(=O)N1CCC2(CCCN(c3ccccn3)C2)CC1	none
Cc1nn(C)c(C)c1S(=O)(=O)N(CC(=O)Nc1ccccn1)c1ccc(C(C)C)cc1	TSHR ag 10µM | parental cAMP inactive
COC(=O)CNC(=O)C12CC3(C)CC(C)(CC(C)(C3)C1)C2	TSHR ag 13µM | parental cAMP inactive
COCCNC(=O)C(c1ccccc1)N(Cc1cccs1)C(=O)Cn1nnc2ccccc21 (stereo not given)	TSHR ag 13µM | parental cAMP inactive
CC1=C(C(=O)OCc2ccc3c(c2)OCO3)C(c2ccc(F)cc2)NC(=O)N1 (stereo not given)	TSHR ag inconclusive, HEK293 cAMP ctrl inconclusive
Cc1cc(N2CCCC2)ccc1/C=N/n1cnnc1	CRE-bla Fsk inconclusive
O=C(/C=C/c1ccccc1)c1ccc(O[C@H]2OC(CO)C(O)C(O)C2O)cc1O (stereo not given in full)	none (no result: TSHR ag, CRE-bla Fsk, Tau filament bind, HEK293 cAMP ctrl)
Cc1noc(/C=C/c2ccco2)c1S(=O)(=O)N1CCC(C(=O)NCc2ccco2)CC1	TSHR ag 32µM | parental cAMP inactive
COc1ccc(CC(=O)Nc2ccc(-c3noc(COc4ccccc4C)n3)cc2)cc1	none
CCOc1ccc(NC(=O)C(C)SC(N)=O)cc1 (stereo not given)	none | parental cAMP inactive
N#C[C@H](Cc1ccc(O)cc1)c1ccc(O)cc1	CRE-bla Fsk inconclusive, Tau filament bind inconclusive
CCCCCCCCCCCCCCCCCC(=O)NC[C@@H](COP(=O)([O-])OCC[N+](C)(C)C)OCC	CRE-bla Fsk inconclusive
COC(=O)c1cc(NC2c3ccccc3C(=O)N2c2cccnc2)cc(C(=O)OC)c1 (stereo not given)	TSHR ag 16µM | parental cAMP inactive
Cn1c(=O)[nH]c(=O)c2c1nc(N1CCCCCC1)n2CCCSc1nc2ccccc2o1	CRE-bla Fsk inconclusive | parental cAMP inactive
COC(=O)C1=C(C)NC(C)=C(C(=O)OC)C1c1ccc(OC(=O)c2ccco2)cc1	TSHR ag 20µM | parental cAMP inactive
Cc1cc(C(=O)CSc2nncs2)c(C)n1-c1c(C)n(C)n(-c2ccccc2)c1=O	none
Cc1cccc(OCC(=O)OCC(=O)c2c(N)n(C)c(=O)n(C)c2=O)c1	TSHR ag 13µM | parental cAMP inactive
COc1ccc(NC(=O)N2CC3(CCN(C(=O)c4ccc(OC)cc4)CC3)C2)cc1	none
COC(=O)[C@H](C)NC(=O)C/C=C\[C@@H](C)[C@@H](CO)OC	none (no result: CRE-bla Fsk, Tau filament bind)
O=C(CSc1nc2scc(-c3ccco3)c2c(=O)n1-c1ccccc1)N1CCOCC1	TSHR ag 16µM, ERK AVP inh inconclusive | parental cAMP inactive
